Assay results from paper PMC7862700, “An all-to-all approach to the identification of sequence-specific readers for epigenetic DNA modifications on cytosine”.

How the values were obtained:
Assay in all cases: DAPPL (digital affinity profiling via proximity ligation, sequencing); 10 mM Tris-HCl pH 7.5, 50 mM NaCl, 1 mM DTT, 4% glycerol, room temperature, 30 min; GST-TFs on glutathione beads, 16-mer random dsDNA library, 0.1% formaldehyde crosslink after washing; high values mean tight binding
Conditions in all cases: protein: recombinant; tags: N-terminal GST; dsDNA, one strand shown
FEV = target: T1, FEV (Homo sapiens, UniProt Q99581 1-238)
T1 sequence: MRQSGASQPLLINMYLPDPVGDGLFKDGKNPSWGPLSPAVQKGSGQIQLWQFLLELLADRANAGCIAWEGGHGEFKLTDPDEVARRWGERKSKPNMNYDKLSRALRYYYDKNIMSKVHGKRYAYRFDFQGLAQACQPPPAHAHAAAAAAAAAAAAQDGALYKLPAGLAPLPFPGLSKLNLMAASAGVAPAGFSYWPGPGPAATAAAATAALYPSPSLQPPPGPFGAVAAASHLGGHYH
Summary of the method: (§1)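 The binding signal reported is, for every hexamer, its read frequency for a factor over its read frequency for the tag-only sample. Reads came from pools of yeast-expressed, GST-fused human transcription factors on glutathione beads, barcoded with DNA and mixed with that sample, which were incubated with 200 nmole of a random double-stranded 16-mer DNA library in Tris/NaCl/DTT/glycerol buffer at room temperature for 30 min. After washing, the pools were crosslinked with 0.1% formaldehyde, proximity-ligated with BsaI/T4 ligase for 1 h at 37 °C, PCR-amplified and sequenced on an Illumina NextSeq500.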

ETV5 = ETV5 (Homo sapiens, UniProt P41161 1-510)
Chain of ETV5 (P41161 whole entry): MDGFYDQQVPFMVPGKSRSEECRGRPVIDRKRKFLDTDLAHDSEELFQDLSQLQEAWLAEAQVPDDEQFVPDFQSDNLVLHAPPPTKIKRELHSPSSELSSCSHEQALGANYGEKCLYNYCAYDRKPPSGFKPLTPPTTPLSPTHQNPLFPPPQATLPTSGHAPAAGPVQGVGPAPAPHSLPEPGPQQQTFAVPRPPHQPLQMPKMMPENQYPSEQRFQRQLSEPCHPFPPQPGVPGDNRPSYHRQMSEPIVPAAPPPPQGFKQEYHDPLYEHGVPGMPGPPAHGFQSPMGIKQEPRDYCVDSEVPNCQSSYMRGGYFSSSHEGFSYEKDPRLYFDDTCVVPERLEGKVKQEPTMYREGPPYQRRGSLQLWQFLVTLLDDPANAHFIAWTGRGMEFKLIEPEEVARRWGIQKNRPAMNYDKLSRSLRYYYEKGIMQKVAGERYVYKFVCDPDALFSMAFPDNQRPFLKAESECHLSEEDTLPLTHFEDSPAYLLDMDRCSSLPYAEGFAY
Summary of the method: as §1

SPIC = target: T2, SPIC (Homo sapiens, UniProt Q8N5J4 1-248)
T2 sequence: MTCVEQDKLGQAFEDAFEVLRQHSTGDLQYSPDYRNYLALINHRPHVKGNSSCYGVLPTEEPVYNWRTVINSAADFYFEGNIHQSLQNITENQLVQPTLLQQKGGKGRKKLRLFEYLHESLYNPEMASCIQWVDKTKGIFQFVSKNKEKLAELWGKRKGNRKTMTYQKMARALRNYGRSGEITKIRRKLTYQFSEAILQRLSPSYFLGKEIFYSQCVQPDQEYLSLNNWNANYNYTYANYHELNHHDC
Summary of the method: as §1

ELF4 = ELF4 (Homo sapiens, UniProt Q99607 1-663)
Chain of ELF4 (Q99607 whole entry): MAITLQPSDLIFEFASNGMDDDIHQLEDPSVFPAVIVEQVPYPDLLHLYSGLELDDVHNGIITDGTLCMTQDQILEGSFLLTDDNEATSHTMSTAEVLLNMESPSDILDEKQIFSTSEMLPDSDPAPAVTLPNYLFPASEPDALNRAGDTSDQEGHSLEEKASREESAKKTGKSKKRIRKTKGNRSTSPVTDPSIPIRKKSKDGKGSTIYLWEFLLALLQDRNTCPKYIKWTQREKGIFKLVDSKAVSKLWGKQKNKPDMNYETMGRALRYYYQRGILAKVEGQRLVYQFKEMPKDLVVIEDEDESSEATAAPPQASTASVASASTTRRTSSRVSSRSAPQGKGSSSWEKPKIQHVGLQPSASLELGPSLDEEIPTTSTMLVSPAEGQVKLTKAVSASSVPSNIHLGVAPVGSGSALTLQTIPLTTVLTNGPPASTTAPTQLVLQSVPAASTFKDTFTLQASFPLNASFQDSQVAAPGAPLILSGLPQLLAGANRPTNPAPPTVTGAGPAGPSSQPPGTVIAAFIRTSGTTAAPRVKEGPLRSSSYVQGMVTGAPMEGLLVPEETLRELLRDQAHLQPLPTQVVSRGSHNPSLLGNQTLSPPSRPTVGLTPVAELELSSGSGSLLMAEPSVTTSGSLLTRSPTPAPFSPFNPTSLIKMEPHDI
Summary of the method: as §1

ELK4 = target: T3, ELK4 (Homo sapiens, UniProt P28324-2 1-405)
T3 sequence: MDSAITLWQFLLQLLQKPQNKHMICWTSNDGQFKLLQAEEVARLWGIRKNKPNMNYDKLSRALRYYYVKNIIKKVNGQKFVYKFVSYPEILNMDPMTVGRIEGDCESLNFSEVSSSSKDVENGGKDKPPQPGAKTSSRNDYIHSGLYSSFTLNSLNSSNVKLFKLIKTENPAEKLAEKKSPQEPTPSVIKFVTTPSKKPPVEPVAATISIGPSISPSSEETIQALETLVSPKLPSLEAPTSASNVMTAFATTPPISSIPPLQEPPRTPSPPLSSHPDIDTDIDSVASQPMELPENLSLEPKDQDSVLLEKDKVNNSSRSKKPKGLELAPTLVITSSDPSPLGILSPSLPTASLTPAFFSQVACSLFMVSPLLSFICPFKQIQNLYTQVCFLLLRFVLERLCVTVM
Summary of the method: as §1

ETV2 = target: T4, ETV2 (Homo sapiens, UniProt O00321 1-342)
T4 sequence: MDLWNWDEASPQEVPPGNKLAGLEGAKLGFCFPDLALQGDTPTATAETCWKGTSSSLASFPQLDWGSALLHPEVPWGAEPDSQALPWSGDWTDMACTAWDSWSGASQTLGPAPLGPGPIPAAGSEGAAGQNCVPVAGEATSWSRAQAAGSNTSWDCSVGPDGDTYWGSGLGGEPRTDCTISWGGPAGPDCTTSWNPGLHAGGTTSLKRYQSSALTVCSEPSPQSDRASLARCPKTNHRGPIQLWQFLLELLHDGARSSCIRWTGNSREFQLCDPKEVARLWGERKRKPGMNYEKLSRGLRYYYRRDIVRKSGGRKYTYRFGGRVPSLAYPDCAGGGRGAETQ
Summary of the method: as §1

ELF3 = target: T5, ELF3 (Homo sapiens, UniProt P78545 1-371)
T5 sequence: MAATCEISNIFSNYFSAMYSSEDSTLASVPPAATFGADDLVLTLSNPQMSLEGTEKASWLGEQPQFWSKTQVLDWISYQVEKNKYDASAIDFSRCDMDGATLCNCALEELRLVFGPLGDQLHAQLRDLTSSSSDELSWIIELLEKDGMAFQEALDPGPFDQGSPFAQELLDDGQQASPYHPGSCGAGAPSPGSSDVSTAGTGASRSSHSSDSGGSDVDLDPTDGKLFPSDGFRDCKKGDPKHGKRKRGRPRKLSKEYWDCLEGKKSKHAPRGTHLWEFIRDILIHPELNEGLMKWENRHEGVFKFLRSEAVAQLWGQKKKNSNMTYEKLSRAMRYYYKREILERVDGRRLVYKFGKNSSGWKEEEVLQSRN
Summary of the method: as §1

ETV1 = ETV1 (Homo sapiens, UniProt P50549 1-477)
Chain of ETV1 (P50549 whole entry): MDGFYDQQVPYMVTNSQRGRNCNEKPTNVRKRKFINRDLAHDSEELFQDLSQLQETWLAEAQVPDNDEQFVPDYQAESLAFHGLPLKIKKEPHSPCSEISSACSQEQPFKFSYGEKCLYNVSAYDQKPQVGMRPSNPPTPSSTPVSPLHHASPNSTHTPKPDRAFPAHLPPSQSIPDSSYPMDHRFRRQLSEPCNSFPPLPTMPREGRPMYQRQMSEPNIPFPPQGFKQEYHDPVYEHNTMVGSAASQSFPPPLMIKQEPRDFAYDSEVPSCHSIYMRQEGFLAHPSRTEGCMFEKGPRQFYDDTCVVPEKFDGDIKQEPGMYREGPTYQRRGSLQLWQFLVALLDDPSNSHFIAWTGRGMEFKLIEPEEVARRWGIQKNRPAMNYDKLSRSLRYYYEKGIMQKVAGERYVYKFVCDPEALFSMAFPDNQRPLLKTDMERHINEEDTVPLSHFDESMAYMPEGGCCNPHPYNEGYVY
Summary of the method: as §1

ERF = target: T6, ERF (Homo sapiens, UniProt P50548 1-548)
T6 sequence: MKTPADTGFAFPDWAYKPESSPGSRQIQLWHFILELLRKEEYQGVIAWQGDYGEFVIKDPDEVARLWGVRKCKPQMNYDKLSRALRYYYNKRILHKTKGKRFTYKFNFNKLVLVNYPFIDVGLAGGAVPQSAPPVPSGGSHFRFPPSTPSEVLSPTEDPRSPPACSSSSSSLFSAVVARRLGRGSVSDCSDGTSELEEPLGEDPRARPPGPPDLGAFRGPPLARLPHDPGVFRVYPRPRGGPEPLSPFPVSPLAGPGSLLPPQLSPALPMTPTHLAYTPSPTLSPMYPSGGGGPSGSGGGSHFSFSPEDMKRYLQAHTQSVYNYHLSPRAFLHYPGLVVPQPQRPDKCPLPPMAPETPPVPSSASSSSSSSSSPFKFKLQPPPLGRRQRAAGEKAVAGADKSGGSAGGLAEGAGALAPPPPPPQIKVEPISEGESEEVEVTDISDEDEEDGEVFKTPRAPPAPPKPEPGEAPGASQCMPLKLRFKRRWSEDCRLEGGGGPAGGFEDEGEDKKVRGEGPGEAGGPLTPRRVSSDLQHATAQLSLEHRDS
Summary of the method: as §1

ETV3L = target: T7, ETV3L (Homo sapiens, UniProt Q6ZN32 1-361)
T7 sequence: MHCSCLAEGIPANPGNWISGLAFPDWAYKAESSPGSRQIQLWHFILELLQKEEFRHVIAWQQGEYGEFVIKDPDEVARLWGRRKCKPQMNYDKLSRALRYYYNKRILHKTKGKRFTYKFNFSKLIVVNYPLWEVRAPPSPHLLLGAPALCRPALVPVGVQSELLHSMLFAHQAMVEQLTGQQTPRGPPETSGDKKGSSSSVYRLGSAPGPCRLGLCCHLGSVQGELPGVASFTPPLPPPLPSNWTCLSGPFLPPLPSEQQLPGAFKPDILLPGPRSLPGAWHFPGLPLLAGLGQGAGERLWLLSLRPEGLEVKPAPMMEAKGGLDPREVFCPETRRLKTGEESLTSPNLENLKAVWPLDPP
Summary of the method: as §1

ETS2 = target: T8, ETS2 (Homo sapiens, UniProt P15036 1-469)
T8 sequence: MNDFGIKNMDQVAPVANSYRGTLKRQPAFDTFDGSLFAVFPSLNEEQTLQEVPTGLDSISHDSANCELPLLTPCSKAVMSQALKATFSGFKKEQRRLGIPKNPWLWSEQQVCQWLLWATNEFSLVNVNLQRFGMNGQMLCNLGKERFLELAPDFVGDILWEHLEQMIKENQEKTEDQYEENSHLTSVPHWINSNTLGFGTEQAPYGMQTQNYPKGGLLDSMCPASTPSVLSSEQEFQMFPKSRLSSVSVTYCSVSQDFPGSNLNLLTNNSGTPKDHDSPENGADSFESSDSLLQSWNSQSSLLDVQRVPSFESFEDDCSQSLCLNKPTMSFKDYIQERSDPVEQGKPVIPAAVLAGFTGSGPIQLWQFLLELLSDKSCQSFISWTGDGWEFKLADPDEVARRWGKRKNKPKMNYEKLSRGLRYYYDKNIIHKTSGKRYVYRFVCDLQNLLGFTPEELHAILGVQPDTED
Summary of the method: as §1

SPDEF = target: T9, SPDEF (Homo sapiens, UniProt O95238 1-335)
T9 sequence: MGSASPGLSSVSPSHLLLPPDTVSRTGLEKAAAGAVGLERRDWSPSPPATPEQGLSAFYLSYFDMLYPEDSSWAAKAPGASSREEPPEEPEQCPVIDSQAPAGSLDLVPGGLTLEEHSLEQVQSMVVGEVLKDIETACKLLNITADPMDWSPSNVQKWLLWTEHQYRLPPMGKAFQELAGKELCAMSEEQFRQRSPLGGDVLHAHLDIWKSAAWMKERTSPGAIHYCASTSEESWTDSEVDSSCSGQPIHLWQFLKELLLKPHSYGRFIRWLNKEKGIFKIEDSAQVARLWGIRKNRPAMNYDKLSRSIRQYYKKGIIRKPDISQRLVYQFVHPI
Summary of the method: as §1

ETV7 = target: T10, ETV7 (Homo sapiens, UniProt Q9Y603 1-341)
T10 sequence: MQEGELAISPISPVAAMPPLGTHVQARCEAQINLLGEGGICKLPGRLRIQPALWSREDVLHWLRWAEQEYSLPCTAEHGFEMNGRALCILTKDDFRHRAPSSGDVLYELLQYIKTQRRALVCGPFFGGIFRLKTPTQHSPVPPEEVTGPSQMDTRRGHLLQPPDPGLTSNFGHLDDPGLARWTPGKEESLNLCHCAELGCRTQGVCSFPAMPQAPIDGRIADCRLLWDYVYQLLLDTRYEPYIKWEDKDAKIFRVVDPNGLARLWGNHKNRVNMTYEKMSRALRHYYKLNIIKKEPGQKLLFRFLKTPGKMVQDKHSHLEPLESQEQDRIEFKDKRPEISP
Summary of the method: as §1

ELF5 = target: T11, ELF5 (Homo sapiens, UniProt Q9UKW6-2 1-255)
T11 sequence: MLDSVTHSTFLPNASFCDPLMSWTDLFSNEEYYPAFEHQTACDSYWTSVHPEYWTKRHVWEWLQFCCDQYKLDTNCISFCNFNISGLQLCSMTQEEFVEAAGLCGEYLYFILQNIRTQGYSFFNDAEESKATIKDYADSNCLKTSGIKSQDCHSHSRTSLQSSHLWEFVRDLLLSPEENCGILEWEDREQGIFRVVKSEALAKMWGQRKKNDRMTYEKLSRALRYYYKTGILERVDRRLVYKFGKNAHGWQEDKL
Summary of the method: as §1

ETV3 = target: T12, ETV3 (Homo sapiens, UniProt P41162-2 1-143)
T12 sequence: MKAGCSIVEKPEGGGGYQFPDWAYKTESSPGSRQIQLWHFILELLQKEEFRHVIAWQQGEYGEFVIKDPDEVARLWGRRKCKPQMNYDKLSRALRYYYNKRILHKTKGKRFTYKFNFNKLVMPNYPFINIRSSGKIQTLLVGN
Summary of the method: as §1

ETV6 = ETV6 (Homo sapiens, UniProt P41212 1-452)
Chain of ETV6 (P41212 whole entry): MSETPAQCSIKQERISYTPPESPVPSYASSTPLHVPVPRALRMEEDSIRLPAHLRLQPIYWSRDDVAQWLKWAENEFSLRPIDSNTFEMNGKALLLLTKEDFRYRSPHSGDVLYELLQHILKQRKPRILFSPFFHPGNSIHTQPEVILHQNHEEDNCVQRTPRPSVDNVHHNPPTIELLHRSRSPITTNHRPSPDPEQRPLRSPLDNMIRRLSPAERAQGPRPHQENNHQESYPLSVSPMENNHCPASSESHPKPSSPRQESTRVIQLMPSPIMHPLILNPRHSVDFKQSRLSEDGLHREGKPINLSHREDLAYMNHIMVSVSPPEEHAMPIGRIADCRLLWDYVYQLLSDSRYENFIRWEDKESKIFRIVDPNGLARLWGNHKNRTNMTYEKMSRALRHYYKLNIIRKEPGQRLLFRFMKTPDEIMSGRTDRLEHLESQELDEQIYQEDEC
Summary of the method: as §1

| Sequence | binding signal (FEV) | binding signal (ETV5) | binding signal (SPIC) | binding signal (ELF4) | binding signal (ELK4) | binding signal (ETV2) | binding signal (ELF3) | binding signal (ETV1) | binding signal (ERF) | binding signal (ETV3L) | binding signal (ETS2) | binding signal (SPDEF) | binding signal (ETV7) | binding signal (ELF5) | binding signal (ETV3) | binding signal (ETV6) |
| --- | --- | --- | --- | --- | --- | --- | --- | --- | --- | --- | --- | --- | --- | --- | --- | --- |
| TCCGGG | 1.36 fold enrichment (6-mer frequency, TF over GST control) | 1.69 fold enrichment (6-mer frequency, TF over GST control) | 1.63 fold enrichment (6-mer frequency, TF over GST control) | 1.41 fold enrichment (6-mer frequency, TF over GST control) | 1.37 fold enrichment (6-mer frequency, TF over GST control) | 1.5 fold enrichment (6-mer frequency, TF over GST control) | 1.41 fold enrichment (6-mer frequency, TF over GST control) | 1.59 fold enrichment (6-mer frequency, TF over GST control) | 1.38 fold enrichment (6-mer frequency, TF over GST control) | 1.4 fold enrichment (6-mer frequency, TF over GST control) | 1.67 fold enrichment (6-mer frequency, TF over GST control) | 2.46 fold enrichment (6-mer frequency, TF over GST control) | 1.44 fold enrichment (6-mer frequency, TF over GST control) | 2.39 fold enrichment (6-mer frequency, TF over GST control) | 1.71 fold enrichment (6-mer frequency, TF over GST control) | 1.77 fold enrichment (6-mer frequency, TF over GST control) |
| CGTACC | 1.19 fold enrichment (6-mer frequency, TF over GST control) | 1.17 fold enrichment (6-mer frequency, TF over GST control) | 1.14 fold enrichment (6-mer frequency, TF over GST control) | 1.17 fold enrichment (6-mer frequency, TF over GST control) | 1.18 fold enrichment (6-mer frequency, TF over GST control) | 1.15 fold enrichment (6-mer frequency, TF over GST control) | 1.25 fold enrichment (6-mer frequency, TF over GST control) | 1.26 fold enrichment (6-mer frequency, TF over GST control) | 1.12 fold enrichment (6-mer frequency, TF over GST control) | 1.13 fold enrichment (6-mer frequency, TF over GST control) | 1.15 fold enrichment (6-mer frequency, TF over GST control) | 1.17 fold enrichment (6-mer frequency, TF over GST control) | 1.1 fold enrichment (6-mer frequency, TF over GST control) | 1.19 fold enrichment (6-mer frequency, TF over GST control) | 1.03 fold enrichment (6-mer frequency, TF over GST control) | 1.16 fold enrichment (6-mer frequency, TF over GST control) |
